These results are taken from PubChem BioAssay (NCATS).

“And” between values parts separate entries of the source, which are not always exact repeats. Equal values may be shown once. Records with an inconclusive call do not appear. A number with no mark means an inactive call. Calls come from the whole dose curve; as a rule, active = well fitted activation curve with a large enough effect; inconclusive = small, poorly fitted or top-dose-only effect; inactive = no such curve, though single readings can be large or run the other way.

The assay deals with Cellular tumor antigen p53 (Homo sapiens) (UniProt P04637). Kind of assay: Primary qHTS for small molecule compounds that upregulate eGFP-tagged delta133p53alpha (in N-terminal) cells. (AID 2060322).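 Note: series mostly up to about 56 µM; 0% = DMSO vehicle and 100% = reference activator; nearly all actives have a fitted effect of over 75% in size.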 To be noted: NCI-H358 eGFP-delta133p53alpha fluorescence, 24 h; activation: hits give high values. The essentials: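 NCI-H358 cells pre-induced 24 h with 10 ng/ml doxycycline to express N-terminal eGFP-delta133p53alpha, then dosed 24 h at 37C without doxycycline; fixed, Hoechst-stained, GFP intensity by laser scanning cytometry, normalized to DMSO (0%) and 57.5 uM 5-azacytidine (100%).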
Chain of Cellular tumor antigen p53 (Homo sapiens) (P04637 whole entry, looked up): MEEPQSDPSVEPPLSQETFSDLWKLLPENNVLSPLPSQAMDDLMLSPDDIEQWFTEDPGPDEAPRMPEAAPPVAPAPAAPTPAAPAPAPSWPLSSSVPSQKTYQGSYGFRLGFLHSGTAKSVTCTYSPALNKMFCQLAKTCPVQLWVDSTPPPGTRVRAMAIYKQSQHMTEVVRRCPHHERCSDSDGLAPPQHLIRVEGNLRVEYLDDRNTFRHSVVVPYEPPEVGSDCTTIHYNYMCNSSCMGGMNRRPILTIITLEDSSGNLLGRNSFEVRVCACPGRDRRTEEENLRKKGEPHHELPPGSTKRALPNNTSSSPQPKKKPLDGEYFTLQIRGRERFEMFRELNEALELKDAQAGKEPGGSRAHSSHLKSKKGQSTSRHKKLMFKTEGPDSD
(qHTS replaces the single test concentration by a dilution series.)
As for `NC(=O)c1ncn([C@@H]2O[C@H](CO)[C@@H](O)[C@@H]2O)n1`, the activation is -6.05%. `CC(=O)OC(C)OC(=O)C(C)c1ccc(-c2ccccc2)c(F)c1` (stereo not given): the activation is -24.3%. The value for `O=C(O)c1ccccc1NCCc1ccccc1` was -1.69%; that for `CN(CCCN1c2ccccc2CCc2ccccc21)CC(=O)c1ccc(Cl)cc1` was -1.69%; that for `CCCCCCCCCCCCOCCOCCOCCOCCOCCOCCOCCOCCOCCO` was 6.21%. The value for `Cc1ccc(S(=O)(=O)NC(=O)NC2CCCCCCC2)cc1` was -3.95%; that for `Nc1ccc(C(=O)O)c(O)c1` was 20.9%. The value for `C=C[C@@]1(C)CC(=O)[C@]2(O)[C@@]3(C)[C@@H](O)CCC(C)(C)[C@@H]3[C@H](O)[C@H](OC(C)=O)[C@@]2(C)O1` was -2.51%; that for `O=C(NCCCN1CCOCC1)c1ccc(Cl)cc1` was -23.2%. `O=C(O)CCCCC1CCSS1` (stereo not given): the activation was 5.08%. The value for `Cc1cc(C(=O)N2Cc3cnn(C)c3Nc3ccccc32)ccc1CNC(=O)N1CCC[C@H]1C(=S)N1CCCN(C)CC1` was -0.893%; that for `CN(C)[C@@H]1C(=O)C(C(=O)NCN2CCCC2)=C(O)[C@@]2(O)C(=O)C3=C(O)c4c(O)cccc4[C@@](C)(O)C3C[C@@H]12` (stereo not given in full) was -13%; that for `CN1C[C@H]2c3ccccc3Oc3ccc(Cl)cc3[C@@H]2C1` was -34.8% and -0.565%.

Regarding `CS(=O)(=O)c1ccc([C@@H](O)[C@@H](CO)NC(=O)C(Cl)Cl)cc1`, the activation is 15.3% and 17.8%. The same measure for `CN[C@H](CC(C)C)C(=O)N[C@H]1C(=O)N[C@@H](CC(N)=O)C(=O)N[C@@H]2C(=O)N[C@H]3C(=O)N[C@H](C(=O)N[C@H](C(=O)O)c4cc(O)cc(O)c4-c4cc3ccc4O)[C@H](O)c3ccc(c(Cl)c3)Oc3cc2cc(c3O[C@@H]2O[C@H](CO)[C@@H](O)[C@H](O)[C@@H]2O[C@H]2C[C@](C)(N)[C@H](O)[C@H](C)O2)Oc2ccc(cc2Cl)[C@H]1O`: 4.73%.

As to `CCCCc1nc(Cl)c(CO)n1Cc1ccc(-c2ccccc2-c2nn[nH]n2)cc1`, the activation was -19.2%. The same measure for `Cn1c([N+](=O)[O-])cnc1COC(N)=O`: -9.6%.

In the case of `CCCCC(O)/C=C(C)/C=C/C=C/C(=O)N1CCCC1=O` (stereo not given), the activation is 13.4%. The same measure for `CC(C)CCCC(C)NCCC(C)C` (stereo not given): -13.4%; for `N#CC(=C(O)c1ccc(Cl)cc1Cl)c1nc2cc(Cl)ccc2c(=O)[nH]1`: 7.18%; for `O=C(O)c1ccc(S(=O)(=O)N(Cl)Cl)cc1`: 20.9%.

`O=C(Nc1ccc(Cl)c(Cl)c1)C1CC1`: the activation is -7.53%.

Regarding `Cc1cc(NS(=O)(=O)c2ccc(N)cc2)nc(C)n1`, the activation is -13.4%. The same measure for `CC12CCC(CC1)C(C)(C)O2`: -0.565%. The value for `CC(C)c1cc2c(c(O)c1O)[C@@]13CCCC(C)(C)[C@@H]1[C@H](OC3=O)C2=O` was 0%.
